# Experimental data reported in the supplement of paper PMC10981050.
# Counter-ions that a name gives are not always drawn.
# Test system: OCI-AML2
# Assay: cell viability relative to vehicle control; higher = less cytotoxic
# Conditions: 10 µM; SRSF2 genotype: wt/wt
# In short: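 Four leukaemia lines, as CRISPR-edited mutant clones and isogenic wild-type clones, were tested against Selleck bioactive, kinase and epigenetic probe libraries after removal of identity-inconsistent compounds. Cells were exposed to a single 10 µM dose for 48 h, and CellTiter-Glo luminescence was then read. Viability was calculated relative to the on-plate vehicle control.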
row,Structure (SMILES),cell viability
1,COc1cc(C=O)c([N+](=O)[O-])cc1OC,125%
2,CCOc1ccccc1OCCN[C@H](C)Cc1ccc(OC)c(S(N)(=O)=O)c1 [Tamsulosin hydrochloride],104%
3,O=C1CC(=O)c2c(Cl)c(Cl)c(Cl)c(Cl)c21,104%
4,CO/N=C(\C(=O)N[C@@H]1C(=O)N2C(C(=O)O)=C(CSC(=O)c3ccco3)CS[C@H]12)c1csc(N)n1 [Ceftiofur hydrochloride],95.4%
5,CC1=CC(=O)CC(C)(C)C1=O [Ketoisophorone],108%
6,CO[C@@]12[C@H](COC(N)=O)C3=C(C(=O)C(C)=C(N)C3=O)N1C[C@@H]1N[C@@H]12 [Mitomycin C],0.98%
7,O=c1cc(-c2ccc(O)c(O)c2)oc2cc(O)cc(O)c12 [Luteolin],58.9%
8,Cc1cc(C2CCCCC2)n(O)c(=O)c1 [Ciclopirox ethanolamine],18%
9,N[C@@H]1CN(c2c(F)cc3c(=O)c(C(=O)O)cn([C@@H]4C[C@@H]4F)c3c2Cl)CC12CC2 [Sitafloxacin hydrate],107%
10,COCCCN1CCC(NC(=O)c2cc(Cl)c(N)c3c2OCC3)CC1 [Prucalopride],88.7%
11,COc1cc2nc(N3CCCC3)nc(NCCCCCN3CCCC3)c2cc1OC,0.37%
12,O=C(O)c1ccc2c(c1)C(=O)c1ccccc1C2=O [Anthraquinone-2-carboxylic Acid],94.9%
13,C[C@@H]1O[C@@H]1P(=O)(O)O [fosfomycin tromethamine],98.6%
14,CCCCCCCCCC[C@H](C(=O)O)[C@]1(C(=O)O)CCC(=O)O1 [Spiculisporic Acid],103%
15,CC1(C)CCC2(C(=O)O)C(O)CC3(C)C(=CCC4C5(C)CC(O)C(O)C(C)(CO)C5CCC43C)C2C1 (stereo not given) [Polygalacic acid],94.9%
16,"C[C@H]1[C@H](NC(=O)/C(=N\OC(C)(C)C(=O)O)c2csc(N)n2)C(=O)N1S(=O)(=O)O [Aztreonam (Azactam, Cayston)]",104%
17,C#C[C@]1(O)CC[C@H]2[C@@H]3CCc4cc(O)ccc4[C@H]3CC[C@@]21C [Ethinyl Estradiol],79.7%
18,CC(C)COc1ccc(CNC(=O)N(Cc2ccc(F)cc2)C2CCN(C)CC2)cc1 [Pimavanserin],1.2%
19,"Oc1cc(O)c2c(c1)OC(c1ccc(O)c(O)c1)C(O)C2 (single isomer, unassigned; (+)) [(+)-Catechin hydrate]",108%
20,Cc1ccc([C@@H]2O[C@H](CO)[C@@H](O)[C@H](O)[C@H]2O)cc1Cc1ccc(-c2ccc(F)cc2)s1 [Canagliflozin],97.1%

row,Structure (SMILES),cell viability
1,Nc1ncnc2c1c(-c1cnc3[nH]ccc3c1)nn2C1CCCC1,7.66%
2,COc1ccc(-c2oc3c(CC=C(C)C)c(O)cc(O)c3c(=O)c2O[C@@H]2O[C@@H](C)[C@H](O)[C@@H](O)[C@H]2O)cc1 [Baohuoside I],107%
3,OC1CCC(Oc2cccc3cnc(Nc4ccc5nc[nH]c5c4)nc23)CC1 (stereo not given),16.3%
4,CC(C)(C)c1[nH]cnc1/C=c1\[nH]c(=O)/c(=C/c2ccccc2)[nH]c1=O [NPI-2358 (Plinabulin)],5.45%
5,CN(C)C(=O)c1ccc(S(=O)(=O)c2ccc(NC(=O)C(C)(O)C(F)(F)F)c(Cl)c2)cc1 (stereo not given),55.2%
6,CN(C)C(=O)COC(=O)Cc1ccc(OC(=O)c2ccc(NC(=N)N)cc2)cc1 [Camostat Mesilate (FOY-305)],99.6%
7,C[C@@H]1COC(Nc2ccc3ncnc(Nc4ccc(OCc5nccs5)c(Cl)c4)c3c2)=N1 [Varlitinib],88.2%
8,CCOC(=O)[C@H](CCc1ccccc1)N[C@H]1CS[C@H](c2cccs2)CN(CC(=O)O)C1=O [Temocapril HCl],111%
9,Nc1ccn([C@H]2CC[C@@H](CO)O2)c(=O)n1 [Zalcitabine],83%
10,OCCOCCN1CCN(Cc2cccc(Oc3ccccc3)c2)CC1,93.8%
11,CC(C)[C@H]1CC[C@H](C(=O)N[C@H](Cc2ccccc2)C(=O)O)CC1 [Nateglinide (Starlix)],97.5%
12,Nc1ccc(O)c(C(=O)O)c1 [Mesalamine (Lialda)],100%
13,NCCCCCN [Cadaverine],97.7%
14,CN[C@@H](C)C(=O)N[C@H](C(=O)N1CCC[C@H]1c1nc(C(=O)c2ccc(F)cc2)cs1)C1CCCCC1,90.5%
15,Nc1[nH]c(=O)ncc1Br [5-Bromocytosine],108%
16,COc1nc(C)cnc1NS(=O)(=O)c1cccnc1-c1ccc(-c2nnco2)cc1 [Zibotentan (ZD4054)],105%
17,CC(=CCNc1ncnc2nc[nH]c12)CO [Trans-Zeatin],97.4%
18,CCCCCCCCOc1ccccc1C(=O)Nc1ccc(C(=O)OCC[N+](C)(CC)CC)cc1 [Otilonium Bromide],70.2%
19,CCCCCCCC/C=C\CCCCCCCCCCCC(=O)O [Erucic acid],110%
20,C=C1C(=O)[C@]23[C@H](O)[C@H]1CC[C@H]2[C@@]12CO[C@]3(O)[C@@H](O)[C@@H]1C(C)(C)CC[C@@H]2O [Oridonin (Isodonol)],13.2%
